Source: PubChem BioAssay (NCI)
The panel holds about 83,000 compounds, 20% with a hit somewhere; the sample as a whole holds those more often.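 Cells were grown in 96-well plates and exposed to the test compound at a single concentration for 48 hours; results are reported as percent growth, with values below 10 considered active.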 Values without a mark were called inactive. Calls of active or inactive are those of the source.

Columns and labels:
Assay in all cases: NCI-60 one-dose screen, 48 h (100 = growth as untreated, 0 = no growth, -100 = all killed)
Conditions in all cases: 10 µM unless noted
RPMI-8226 leukemia = test system: RPMI-8226 leukemia
OVCAR-8 ovarian = test system: OVCAR-8 ovarian
OVCAR-5 ovarian = test system: OVCAR-5 ovarian
OVCAR-4 ovarian = test system: OVCAR-4 ovarian
SK-OV-3 ovarian = test system: SK-OV-3 ovarian
IGROV1 ovarian = test system: IGROV1 ovarian
OVCAR-3 ovarian = test system: OVCAR-3 ovarian
HS 578T breast = test system: HS 578T breast
NCI/ADR-RES ovarian = test system: NCI/ADR-RES ovarian
T-47D breast = test system: T-47D breast
BT-549 breast = test system: BT-549 breast
MDA-MB-435 melanoma = test system: MDA-MB-435 melanoma
SW-620 colon = test system: SW-620 colon
MCF7 breast = test system: MCF7 breast
HCT-116 colon = test system: HCT-116 colon
HCC-2998 colon = test system: HCC-2998 colon
KM12 colon = test system: KM12 colon
SR leukemia = test system: SR leukemia

| SMILES | growth (RPMI-8226 leukemia) | growth (OVCAR-8 ovarian) | growth (OVCAR-5 ovarian) | growth (OVCAR-4 ovarian) [%] | growth (SK-OV-3 ovarian) | growth (IGROV1 ovarian) | growth (OVCAR-3 ovarian) | growth (HS 578T breast) | growth (NCI/ADR-RES ovarian) [%] | growth (T-47D breast) [%] | growth (BT-549 breast) | growth (MDA-MB-435 melanoma) | growth (SW-620 colon) | growth (MCF7 breast) | growth (HCT-116 colon) | growth (HCC-2998 colon) | growth (KM12 colon) | growth (SR leukemia) [%] |
| --- | --- | --- | --- | --- | --- | --- | --- | --- | --- | --- | --- | --- | --- | --- | --- | --- | --- | --- |
| Cc1cc2c(c(=O)o1)C(c1ccc(OC(=O)N3CCOCC3)cc1)C(C#N)=C(N)O2 (stereo unspecified) | 109% | 104% | 98.9% | 109 | 101% | 107% | 109% | 116% | 105 | 102 | 104% | 105% | 108% | 98% | 104% | 99.4% | 105% |  |
| CCOC(=O)[C@H](CSSc1ncnc2cc[nH]c12)NC(=O)[C@@H](C)c1ccc2cc(OC)ccc2c1 |  | 20.7% | 27.3% |  | 8.34% (active) | 41.3% | 25.4% | 59% | 18.6 | 23.3 | 46.3% | 24.4% |  | 8.81% (active) | 11.1% | 25.4% | 23.5% | 18.9 |
| Clc1cccc(Cl)c1Cn1c(-c2cncs2)nc2ccccc21 | 56.7% | 87% | 94% | 82.1 | 96.3% | 82.6% | 90.5% | 97% | 73 | 64.5 | 85.1% | 44.5% | 94% | 92.3% | 78.8% | 82.6% | 80.5% |  |
| COc1ccc(/C=C2\CCCC3=C2NC(C)=NC3c2ccc(OC)c(OC)c2)cc1OC (stereo unspecified) | -25.8% (active) | 3.09% (active) | 4.73% (active) | 21 | 6.97% (active) | 24.4% | 2.97% (active) | 59% | 11.2 | 11.2 | -16.1% (active) | 1.49% (active) | -28.8% (active) | 26.3% | -95.7% (active) | -47.8% (active) | 6.19% (active) |  |
| O=C(c1ccncc1)N1N=C(c2ccc(Cl)cc2)CC1c1c[nH]c2ccccc12 (stereo unspecified) |  | 98.5% | 105% |  | 84.2% | 79.3% | 95.5% |  | 97 | 74.8 | 92.8% | 99.9% | 96% | 70.2% | 94.3% | 105% | 96.8% | 57.5 |
| NC(=O)c1c(NC(=O)c2ccc(OCC3CCCO3)cc2)sc2c1CCCC2 (stereo unspecified) | 83.7% | 104% | 101% | 115 | 119% | -23.3% (active) | 108% | -24.5% (active) | 97.1 | 80.5 | 101% | 95.8% | 110% | 101% | 90% | 113% | 66.9% |  |
| COc1cc(C2CC(c3c(C)[n+]([O-])c4ccccc4[n+]3[O-])=NN2)cc(OC)c1OC (stereo unspecified) | 102% | 109% | 100% | 104 | 103% | 16.2% | 98% | 103% | 101 | 95.4 | 104% | 95.6% | 101% | 91.8% | 104% | 76.1% | 104% |  |
| O=C(COc1ccccc1)N1N=C(c2ccc(Cl)cc2)CC1c1c[nH]c2ccccc12 (stereo unspecified) |  | 70.4% | 112% |  |  | 30.2% | 77.9% | 93.7% |  | 51.4 | 71.3% | 93.8% | 54.5% | 39.7% | 68.5% | 103% | 74.1% | 10.8 |
| Cn1c(=O)c2c(nc3n2CCN(CCc2ccc(OCCN4CCOCC4)cc2)C3)n(C)c1=O | 100% | 109% | 103% | 95.5 | 118% | 108% | 110% | 106% | 112 | 93.6 | 109% | 105% | 105% | 95.7% | 109% | 122% | 103% |  |
